# Source: PubChem BioAssay AID372 (MTDP, 2006)
# Screen size: about 100,000 compounds; about 770 (0.77%) were called active. What follows is part of a selection rich in actives, with near analogues and random picks from the rest. A number with no mark means an inactive call. Cut-off read from the data, not from the text of the source: active = inhibition above about 50%; inactive = the rest.
# Target: Gag-Pol polyprotein (Human immunodeficiency virus type 1 group M subtype B (isolate HXB2)) (UniProt P04585)
# Test: RNase H inhibition, HIV 1 Gag Pol polyprotein, FRET biochemical assay, screening (AID 372)
# Settings: HIV-1 RT RNase H, FRET RNA/DNA substrate fluorescence; at 10 µM; stronger effect = higher value
row,Compound,inhibition
1,CCOC(=O)c1c(N)sc2c1CCc1ccccc1-2,51% (active)
2,CCN1C(=O)NC(c2ccc(Br)cc2)C(C(=O)OCCOC)=C1C (centres undefined),0%
3,COc1ccc(CC(=O)Nc2ccc(Cl)cc2C)cc1OC,0%
4,COc1ccc(C(=O)NC(=S)Nc2nc(-c3ccccc3)cs2)cc1Cl,16%
5,NC(=O)c1c(/N=C/c2cc(Cl)cc(Cl)c2O)sc2c1CCCC2,11%
6,Cc1ccccc1/C=N/NC(=O)Nc1ccccc1,16%
7,Cc1ccccc1C(=O)NNC(=S)Nc1ccccc1,7%
8,CC(=O)Nc1cccc(NC(=O)c2ccc(Cl)cc2Cl)c1,3%
9,CCOC(=O)c1cnn2c1NC1=C(CCc3ccccc31)C2C(F)(F)F (centres undefined),58% (active)
10,Cc1cc(C=O)c(C)n1-c1cccc([N+](=O)[O-])c1,6%
11,Cc1cc(C)c2oc(-c3cccc(NC(=O)c4ccc(Cl)cc4)c3)nc2c1,53% (active)
12,O=C(NN1C(=O)c2ccc(C(=O)c3ccc4c(c3)C(=O)N(NC(=O)c3ccncc3)C4=O)cc2C1=O)c1ccncc1,0%
13,CC(C)(C)c1cc(CCC(=O)NCCNC(=O)C(=O)NCCNC(=O)CCc2cc(C(C)(C)C)c(O)c(C(C)(C)C)c2)cc(C(C)(C)C)c1O,55% (active)
14,CCOc1ccc(-n2sc3c(c2=S)-c2cc(C)ccc2N(Cc2ccccc2)C3(C)C)cc1,32%
15,CC(C(=O)N1CCOCC1)N1C(=O)c2cccc3cccc(c23)C1=O (centres undefined),19%
16,CCNC(=O)C(=O)Nc1ccccc1C,5%
17,Cc1c(O)ccc2c(=O)c(-c3ccccc3Cl)coc12,9%
18,N#Cc1ccccc1COc1ccc(/C=C2/SC(=S)NC2=O)cc1Br,52% (active)
19,CC1=NN(c2cccc(C(=O)O)c2)C(=O)/C1=C\c1ccc(-c2ccc([N+](=O)[O-])cc2)o1,7%
20,CCOc1ccc(NC(=S)NC(=O)c2ccccc2)c([N+](=O)[O-])c1,11%
21,Cc1ccc(C(=O)Nc2ccc3nn(-c4cccc([N+](=O)[O-])c4)nc3c2)cc1,54% (active)
22,O=C(Nc1ccc2c(c1)C(=O)c1ccccc1C2=O)c1ccccc1,15%
23,CCOc1cc(/C=C2\C(=O)NC(=O)N(c3ccc(Br)cc3)C2=O)ccc1OCC(=O)O,8%

row,Compound,inhibition
1,Cc1nc2n(CC(=O)N3CCOCC3)c3ccccc3n2n1,1%
2,CC(=O)c1ccc(C)cc1OC(=O)c1ccc(Cl)cc1,21%
3,COc1ccc(C(=O)N2CCN(C(c3ccccc3)c3ccccc3)CC2)cc1OC,13%
4,O=C1NC(=S)S/C1=C\c1ccc(-c2ccc(Cl)c(C(=O)O)c2)o1,18%
5,CCOc1cc(C=C2C(=O)NC(=O)NC2=O)ccc1OCc1cccc2ccccc12,43%
6,CCOC(=O)CCCN1C(=O)S/C(=C\c2ccc(OC)cc2)C1=O,0%
7,O=C(/C=C/c1ccccc1)NC(=S)Nc1ccc(Br)cn1,21%
8,S=C(NCCc1ccccn1)Nc1ccc(Cl)cc1Cl,50% (active)
9,Cc1cc(C)c(S(=O)(=O)NC(=O)C23CC4CC(CC(C4)C2)C3)c(C)c1,2%
10,COc1cc(C=O)ccc1OCCCOc1cc(C)c(Cl)cc1C,21%
11,Cc1ccc(/C=C2\C(=O)NC(=S)N(c3ccc(Cl)c(Cl)c3)C2=O)o1,11%
12,O=C(Nc1ccc(-c2noc(-c3ccccc3F)n2)cc1)c1cccs1,10%
13,COc1cc(/C=C2\SC(=S)N(c3cccc(Cl)c3)C2=O)ccc1O,38%
14,CC1=NN(C(=O)c2cccc(O)c2)C(O)(c2ccc(Br)cc2)C1 (centres undefined),8%
15,COc1ccc(CCNC(=O)COc2ccc(Br)cc2Cl)cc1OC,53% (active)
16,COc1cc([N+](=O)[O-])ccc1-c1ccc(/C=C2/C(=O)N(c3ccc(C)cc3)N=C2C)o1,6%
17,CC1=C(C(=O)OC2CCCCCCC2)C(c2ccccc2)NC(=O)N1 (centres undefined),57% (active)
18,C=C(C)c1cccc(C(C)(C)NC(=O)NCc2ccco2)c1,9%
19,CC(c1ccccc1)N1C(=O)/C(=C/c2cccc([N+](=O)[O-])c2)SC1=S (centres undefined),11%
20,O=C(Nc1cc([N+](=O)[O-])ccc1F)c1ccc(-c2cc(Cl)ccc2Cl)o1,31%
21,CCOC(=O)c1c[nH]c2ccc(Cl)cc2c1=O,14%
22,C=CCn1c(CSc2nc3ccccc3s2)n[nH]c1=S,0%
23,O=C(Nc1nnc(CSCc2ccccc2F)s1)Nc1ccc(Cl)cc1Cl,53% (active)

row,Compound,inhibition
1,CCOC(=O)c1cc(-c2ccccc2)sc1NC(=O)COc1ccccc1[N+](=O)[O-],57% (active)
2,Cc1ccc(C)n1-c1ccc(Cl)c(O)c1,41%
3,O=C(Nc1ccc(S(=O)(=O)Nc2ncccn2)cc1)c1cccnc1,8%
4,CCCOc1ccc(/C=C/C(=O)Nc2ccc(S(=O)(=O)Nc3ncccn3)cc2)cc1OC,61% (active)
5,O=C(Nc1ccc(-c2cc3ccccc3oc2=O)cc1)c1ccc(Cl)c(Cl)c1,0%
6,O=S(=O)(Nc1nccs1)c1ccc(NC(=S)Nc2ccccc2)cc1,8%
7,CCN(CC)C(=O)c1sc(NC(=O)c2cc(Cl)ccc2OC)c(C#N)c1C,7%
8,CCc1cc(CC)c(/C=N/O)c(CC)c1/C=N/O,0%
9,Cc1sc(NC(=O)c2ccco2)c(C#N)c1C,7%
10,C#CCOc1ccc(C=C2C(=O)N(C)C(=S)N(C)C2=O)cc1Br,21%
11,C=CCOc1ccc(-c2nc3sc4c(c3c(=O)[nH]2)CCCC4)cc1OC,30%
12,Cc1n[nH]c(C)c1Sc1ccc(Cl)cc1,17%
13,Cc1cc(C)nc(NS(=O)(=O)c2ccc(NS(=O)(=O)c3ccc4c(c3)C(=O)c3ccccc3-4)cc2)n1,15%
14,O=C1N=c2ccccc2=C1c1sc(=S)[nH]c1O,6%
15,O=C1S/C(=C/c2ccccc2F)C(=O)N1CNc1ccc(I)cc1,57% (active)
16,CCN1C(=O)/C(=C2\SC(=S)N(c3ccccc3)C2=O)c2ccccc21,4%
17,Cc1ccc(NC(=O)C(=O)NCc2ccc3c(c2)OCO3)cc1,4%
18,CCOc1ccc(C(=O)NC(=S)Nc2ccc3nn(-c4ccccc4)nc3c2)cc1[N+](=O)[O-],18%
19,Cc1cc(C)c2oc(-c3ccc(C)c(NC(=O)c4cccs4)c3)nc2c1,15%
20,O=C(CSc1cc(Cl)ccc1Cl)Nc1cccc(C(F)(F)F)c1,9%
21,CCc1c(C)sc(NC(=O)c2cccc(Br)c2)c1C(=O)OC,16%
22,COc1cc(C(=O)Nc2ccc(Cc3ccc(NC(=O)c4cc(OC)c(OC)c(OC)c4)cc3)cc2)cc(OC)c1OC,1%
23,Cc1ccc(O)c(/C=N/n2c(-c3ccccc3)n[nH]c2=S)c1,13%

row,Compound,inhibition
1,COc1ccc(N2C(=O)/C(=C/c3cccn3-c3ccccc3)C(=O)NC2=S)cc1,54% (active)
2,O=C(NNC(=O)c1sc2cc(F)ccc2c1Cl)Nc1ccc(Cl)cc1,57% (active)
3,CC(C)(Cc1ccc(O)cc1)NC(=O)Cc1ccccc1,6%
4,CC(C)Nc1nc(-c2cccnc2)nc2ccccc12,8%
5,C=CCN1C(=O)/C(=C\c2ccc(-c3ccc(C(=O)OCC)cc3)o2)C(=O)NC1=S,45%
6,O=C(O)C1C2CC=CC2c2cc(Oc3ccccc3)cc3c2N1CC1CC=CC31 (centres undefined),40%
7,COc1ccc(OCC(=O)N=Nc2c(O)n(C)c3c(C)cccc23)c(Br)c1,4%
8,COc1ccc(C2CC(=O)C=C(Nc3ccccc3N)C2)cc1OC (centres undefined),10%
9,COc1ccc(OCC(=O)Nc2cc(-c3nc4ccccc4s3)ccc2C)cc1,2%
10,CC(C)c1cc(C(C)C)c(S(=O)(=O)NNC(=O)c2ccncc2)c(C(C)C)c1,1%
11,O=C(Nc1ccc(Cl)cc1)c1cccc(N2C(=O)c3cccnc3C2=O)c1,0%
12,CCOc1cc(/C=N/n2cnnc2)cc(Cl)c1OCCOc1cc(C)ccc1C(C)C,10%
13,COc1ccc(C(=O)NC(=S)Nc2cc(-c3nc4ccccc4s3)ccc2Cl)cc1,50% (active)
14,Cc1cccc(C(=O)NN=C2CCCCC2)c1,7%
15,COc1ccc(N2C(=O)/C(=C\c3c(OC)cc(OC)cc3OC)C(=O)NC2=S)cc1,1%
16,Cc1ccc(C(=O)NC(=S)Nc2cc(Cl)c(Cl)cc2Cl)cc1,40%
17,Cc1ccc(/C=C2\SC(=S)N(CCC(=O)Nc3ccc([N+](=O)[O-])cc3O)C2=O)cc1,52% (active)
18,CCc1cc(=O)oc2c(C)c(OCc3ccc(Cl)cc3)ccc12,5%
19,COc1ccc(/C=C/c2ccc3ccccc3n2)cc1,17%
20,COc1ccc(C=NN2CCN(Cc3ccccc3Cl)CC2)c(OC)c1,6%
